ssDAF12 agonist – S. stercoralis DAF-12 nuclear receptor activators, primary screen, cell-based, luminescence, HEK293, GRIP1 co-expression, lit1-tk-luc. HEK293 ssDAF-12/GRIP1 lit1-tk-luc reporter; % of 3 µM dafachronic acid response. activation, % at 6.8 µM. 370,000 compounds, 1% hits. AID 652126, 2013;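 active = activation above the mean over all tested compounds plus 3 SD, cut at about 0.9% in these data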
DAX1 inh-1 – DAX1 (NR0B1) inhibitors, primary screen, cell-based, HEK293, Gal4-DAX1, luciferase luminescence; Nuclear receptor subfamily 0 group B member 1 (Homo sapiens), P51843; HEK293 Gal4-DAX1 luciferase reporter; inhibition, % at 6.75 µM; 340,000 compounds, 0.99% hits;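 active = inhibition above the mean over all tested compounds plus 3 SD, cut at about 4.2% in these data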;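 also: inhibition shows as a rise in luminescence from relieved DAX1 repression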
hgDAF-12 ag – H. glycines DAF-12 receptor agonists, primary screen, cell-based, luminescence, HEK293, GAL4 fusion, UAS-luciferase | Nuclear hormone receptor DAF-12 (Heterodera glycines), GAL4 fusion | HEK293 GAL4-hgDAF12 UAS-luciferase reporter, agonist luminescence; normalized to butyrate control | activation, % at 6.8 µM | 370,000 compounds, 1.8% hits | AID 687014, 2013;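 active = activation above a cutoff set at the mean of all screened compounds plus 3 SD, cut at about 10% in these data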
DAX1 inh-2 – DAX1 (NR0B1) inhibitors on StAR promoter, primary screen, cell-based, luminescence, SF-1 (NR5A1), full-length DAX-1 | HEK293T StAR-luciferase reporter, SF-1/DAX-1 repression relief | inhibition, % at 6.8 µM | 370,000 compounds, 1.1% hits;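 active = inhibition above the mean over all tested compounds plus 3 SD, cut at about 3.6% in these data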;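 also: higher inhibition means more luminescence from relief of DAX-1 repression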
hcDAF12 agonist – H. contortus DAF-12 nuclear receptor activators, primary screen, cell-based, luminescence, HEK293, lit1-tk-luc reporter; HEK293 hcDAF-12 lit1-tk-luc reporter; 0% DMSO, 100% Δ7-dafachronic acid; AID 652067, 2013; 370,000 compounds, 1.4% hits; activation, % at 6.8 µM;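 active = activation above the mean of all tested compounds plus 3 SD, cut at about 5.5% in these data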
SMARCA2 activ – SMARCA2 (BRM) function activators, primary screen, cell-based, luminescence, high throughput | activation, % at 9.1 µM | 370,000 compounds, 1% hits | MG213 cells, MMTV-luciferase reporter, dexamethasone, overnight | AID 652017, 2013; in the data active = activation above about 7.8%
DAX1 inh confirm – DAX1 (NR0B1) inhibitors relieving SF-1 repression, confirmation, cell-based, luminescence, HEK293T, full-length DAX-1, SF-1 activated StAR promoter; 2,400 compounds, 87% hits; inhibition, % at 6.8 µM; HEK293T StAR-promoter luciferase reporter, SF-1/DAX-1 repression; shares compounds with DAX1 inh-2;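 active = inhibition above the average of every tested compound plus 3 SD, cut at about 3.8% in these data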
Target sequence (P51843 whole entry, looked up): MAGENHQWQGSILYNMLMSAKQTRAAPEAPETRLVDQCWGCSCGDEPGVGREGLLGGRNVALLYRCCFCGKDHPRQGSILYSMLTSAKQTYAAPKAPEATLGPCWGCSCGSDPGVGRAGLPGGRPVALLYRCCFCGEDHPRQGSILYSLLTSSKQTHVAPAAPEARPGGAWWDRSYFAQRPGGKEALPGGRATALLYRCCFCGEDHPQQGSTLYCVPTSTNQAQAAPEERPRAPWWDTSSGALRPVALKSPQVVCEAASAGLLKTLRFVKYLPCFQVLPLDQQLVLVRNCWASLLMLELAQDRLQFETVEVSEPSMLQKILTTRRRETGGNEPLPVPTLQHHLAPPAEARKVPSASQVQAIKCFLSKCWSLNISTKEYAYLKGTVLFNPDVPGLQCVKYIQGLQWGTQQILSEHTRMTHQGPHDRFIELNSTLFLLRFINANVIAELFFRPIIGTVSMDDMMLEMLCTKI
SF1 mutant ctr – StAR reporter signal changes without DAX1, counter-screen for DAX1 inhibitor project, cell-based, luminescence, AF-2 mutant SF-1, transactivation; inhibition, % at 6.8 µM; 2,400 compounds, 78% hits; shares compounds with DAX1 inh-2; HEK293 StAR-luciferase, SF-1 AF2 mutant;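 active = inhibition above the mean of all tested compounds plus 3 SD, cut at about 3% in these data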
Numbers stand for hits; 0 = inactive; - = not tested or not shown. This is a sample that favours compounds with a hit; in the whole collection about 4.8% have one here.

SMILES	ssDAF12 agonist	DAX1 inh-1	hgDAF-12 ag	DAX1 inh-2	hcDAF12 agonist	SMARCA2 activ	DAX1 inh confirm	SF1 mutant ctr
C[C@@H]1CN([C@@H](C)CO)C(=O)CCCn2cc(nn2)CO[C@H]1CN(C)C(=O)Nc1cccc2ccccc12	0	-	0	0	0	0	-	-
COc1ccc(-c2cc3c(o2)CCCC3OCCN2CCOCC2)cc1 (configuration not stated)	0	-	0	4.7	0	0	5.7	3.0
CN(C)C(=O)c1nc(C#N)c(N(C)C)o1	0	0	0	0	0	0	-	-
Cc1ccc(Cc2c(-c3ccc(Cl)cc3)nc3cc(C)ccn23)cc1	0	0	0	7.2	0	7.8	0	0
C=CCNc1nc(-c2cccs2)c(CC(=O)O)s1	0	0	0	0	0	0	-	-
CCOc1ccc(S(=O)(=O)N2CCC(C(=O)NCC3CCCO3)CC2)cc1C (configuration not stated)	0	0	0	0	0	0	-	-
CC1=C(/C=C/C(C)=C/C=C/C(C)=C\C(=O)O)C(C)(C)CCC1	0	0	0	5.9	0	0	18	7.5
CCCn1cnc2cc(NCc3ccccn3)ccc21	0	0	0	5.0	0	0	3.8	0
COc1ccc(NC(=O)CN(C)C(=O)CSc2nc3ccccc3s2)cc1	0	0	0	5.0	0	0	0	0
CCCCCCCCN1C(=O)[C@@H](CC(=O)N2CCN(C(=O)C3CC3)CC2)C[C@@]2(C(=O)OC)C1=C[C@H](COCc1ccccc1)O[C@@H]2C	0	-	0	0	0	0	-	-
CCOc1ccc(OCC)c(NC(=O)C2CCCN(S(=O)(=O)c3c(C)n[nH]c3C)C2)c1 (configuration not stated)	0	0	0	0	0	0	-	-
CCc1nnc(NC(=O)CCC(=O)N2CCN(S(=O)(=O)c3ccc(OC)cc3)CC2)s1	0	0	0	0	0	0	-	-
C/C(=N\NC(=O)c1ccoc1C)c1ccc(Br)s1	0	0	0	5.8	0	0	0	0
CC(=O)c1sc(=S)n(Cc2ccccc2)c1C	0	0	0	0	0	0	-	-
Cc1ccc(NC(=O)COc2ccc(C3SCCS3)cc2)cc1	0	0	0	0	0	0	-	-
COC(=O)/C(=C/c1c[nH]c2ccccc12)[N+](=O)[O-]	0	0	0	0	0	0	-	-
Cc1ccc(SCCC(=O)Nc2ccccc2C(=O)N2CCOCC2)cc1	0	0	0	0	0	0	-	-
Cc1nnc(CN(C)C(=O)c2cc(COc3ccc(F)cc3Cl)on2)o1	0	0	0	5.2	0	0	8.1	4.2
CC(C)(C)c1ccc(C(=O)NC(=S)N2CCOCC2)cc1	0	0	13	7.0	0	0	8.8	3.4
O=C(N/N=C/c1ccc2c(c1)OCO2)c1ccccn1	0	0	0	4.7	0	0	11	0
CC(=O)Nc1cccc(-c2csc(Nc3ccccn3)n2)c1	0	0	0	4.5	0	0	12	6.0
CC(C)c1nnc(NC(=O)c2ccc3ccccc3c2)s1	0	0	13	12	5.7	0	13	8.1
N#Cc1cc2c(nc1SCC(N)=O)CCCCC2	0	0	0	4.8	0	0	7.3	4.5
O=S1(=O)C=CCN1Cc1cn(Cc2ccccc2)nn1	0	-	0	0	0	0	-	-
COc1cc2cc(C(=O)NC(C)c3cccc4ccccc34)c(N)nc2cc1OC (configuration not stated)	0	-	0	5.1	0	0	0	0
SMILES	ssDAF12 agonist	DAX1 inh-1	hgDAF-12 ag	DAX1 inh-2	hcDAF12 agonist	SMARCA2 activ	DAX1 inh confirm	SF1 mutant ctr
COC(=O)c1ccccc1NN=Nc1ccccc1[N+](=O)[O-]	0	0	0	0	0	0	-	-
CCc1ccccc1NC(=O)CN1C(=O)C2CCCN2c2ncc(Cl)cc21 (configuration not stated)	0	0	0	0	0	0	-	-
Cc1cc(=O)oc2cc(OCC(=O)OCC(=O)NCc3ccc4c(c3)OCO4)ccc12	0	0	0	0	0	0	-	-
O=C(c1ccccc1F)N1C(=O)c2cccc3cccc1c23	0	0	0	0	0	0	-	-
Cc1cc(O)c(N=Nc2ccc(C(=O)O)cc2)cc1C	0	4.3	0	5.2	0	0	21.5	7.7
CC(C)(C)c1ccccc1NC(=S)NC1CCCCC1	0	0	0	0	0	0	-	-
O=C(N[C@H]1/C=C\[C@@H](O)CCCC1)OCc1ccccc1	0	0	11	7.6	0	0	11	9.1
O=C(COC(=O)c1ccc(Br)o1)NCCCc1ccccc1	0	0	0	0	0	0	-	-
CCN=c1scc(-c2ccco2)n1/N=C/c1ccc(OC)c(O)c1	0	0	0	5.0	0	0	15	7.3
Cc1ccc(C(=O)/C=C/c2ccc(Br)cc2)o1	0	0	0	0	0	0	-	-
NC(=O)c1nn(-c2ccccc2)nc1NC(=O)Cn1nnc(-c2ccccc2)n1	0	0	0	0	0	0	-	-
CCOc1ccc(-c2cn3ccccc3n2)cc1	0	0	0	9.9	5.8	0	14	4.4
Cc1c(CCNC=O)cc(C)c2c3c(oc12)CCCC3	0	5.3	0	4.9	0	0	6.5	5.8
CC(C)Oc1ccc(C(=O)Nc2nnc(SCC(=O)N3CCOCC3)s2)cc1	0	0	11	5.2	0	0	8.7	0
Cc1ccnc(NC(=O)c2ccc(OCC3CCCO3)cc2)c1 (configuration not stated)	0	0	0	6.8	0	0	4.5	0
COc1ccc(C(=O)NC2CCCCCC2)cc1S(=O)(=O)N1CCCC1	0	0	0	0	0	0	-	-
O=C(Nc1nnc(-c2ccco2)s1)c1ccccc1	0	0	11	6.6	6.5	0	16	6.2
